These results are taken from PubChem BioAssay AID588346 (National Center for Advancing Translational Sciences (NCATS), 2011).

Results filed as inconclusive are left out. The source made the active and inactive calls. Calls follow the shape of the dose curve; as a rule, active = well fitted curve in the direction sought with a large enough effect; inconclusive = small, poorly fitted or top-dose-only effect, or another doubt; inactive = no such curve, though single readings can be large or run the other way.

The assay can be described thus: qHTS Assay for Inhibitors of Histone Lysine Methyltransferase G9a: Hit Confirmation in b-rIgG Counterscreen. The text has this:
Methylated lysines, on the N-terminal tails of histone proteins serve as epigenetic markers to recruit factors that can then modify local chromatin structure to lead to functional consequences. G9a and other members of the SUV39 family of the SET domain-containing superfamily of histone lysine methyltransferases (HMT) have been identified to specifically methylate Lys9 of histone H3 (H3K9). G9a catalyzes the mono- and di-methylation of H3K9 in mammalian euchromatic regions, where the resulting H3K9me2 is indicative of transcriptional repression. […] The inhibition of G9a will result in transcriptional activation and work synergistically with DNA methyltransferase and histone deacetylase inhibitors, to kill cancer cells. This qHTS assay for identification of G9a inhibitors is a chemiluminescence based AlphaScreen (PerkinElmer). Methylation of biotinylated-histone peptide is measured through specific antibody-based detection, in conjunction with streptavidin-coated donor and anti-IgG antibody-coated acceptor beads. The method is particularly well suited for detection of inhibitors acting by the desired histone peptide competitive mechanism and is applicable to testing other HMTs. Although AlphaScreen has significant advantages with its utility in a variety of epigenetic target assays, the primary screening data provided in this deposition should be used with caution due to the prevalence of screening artifacts. Because an AlphaScreen counterscreen is highly recommended to be run against any putative actives to eliminate non specific artifacts, this assay was used as a counterscreen. Quinn et al. A chemiluminescence-based method for identification of histone lysine methyltransferase inhibitors. Mol Biosyst 6(5): 782-8. 2010. PMID: 20567762 [2] Baell,Holloway. New substructure filters for removal of pan assay interference compounds (PAINS) from screening libraries and for their exclusion in bioassays. J Med Chem. 53(7):2719-40. 2010. PMID: 20131845 NIH Chemical Genomics Center [NCGC] NIH Molecular Libraries Probe Production Network [MLPCN] MLPCN Grant: MH084681-02 Assay Submitter (PI): Structural Genomic Consortium - Toronto, Peter Brown
Biotinylated rabbit-IgG (b-rIgG) (Santa Cruz Biotechnology, Inc., Santa Cruz, CA) was added to 1,536-well plates in a 3 uL dispense. Compounds were added in a 23 nL pin-transfer step, and plates were incubated at room temperature for 15 min. Streptavidin-coated donor and anti-rIgG acceptor AlphaScreen beads were added (1 uL) for final concentrations of 20 ug/mL each bead and 1 nM b-rIgG, and plates read on the Envision after a 15 min incubation at room temperature in the dark.

With `Oc1ccc2c3c1O[C@H]1[C@@H](O)CC[C@@]4(O)C(C2)N(CC2CCC2)CCC314` (some centres not stated), the compound was called inactive.

`C/C(O)=C(\C#N)C(=O)Nc1cc(Br)ccc1Br`: the result was inactive.

Regarding `CN1CSC(=S)N(C)C1`, the result was inactive.

In the case of `NCCc1c[nH]c2ccc(O)cc12`, the compound was called inactive.

Consider `CCCN(CCC)CCc1c[nH]c2ccc(C(N)=O)cc12`, for which the result was inactive.

Take `O=C1NC(=O)N(CCc2ccc(F)cc2)C(=O)/C1=C/C=C/c1ccccc1`: the call was inactive.

As for `COc1ccc(OC)c(N2C(=O)NC(=O)/C(=C\c3ccc([N+](=O)[O-])s3)C2=O)c1`, the result was inactive.
